Results: PubChem BioAssay (NCI)
Compounds without any hit were thinned out: in the full panel of roughly 79,000, 15% have a hit. Values without a mark were called inactive. Active and inactive are the calls of the source. No stated cut-off is given here; in the data, active means growth inhibition above about 70%; inactive means the rest. Where a SMILES comes first, the peptide text is derived from it. The star is where a group is joined. Trt = c1ccc(C(c2ccccc2)(c2ccccc2)*)cc1; Cbz = O=C(OCc1ccccc1)*

Columns and labels:
[1] = NCI Yeast Anticancer Drug Screen. Data for the rad50 strain (AID 155);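 further: 0% = growth of vehicle-only cultures of the same strain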; details: S. cerevisiae rad50 strain growth inhibition, stronger effect = higher value
Method in brief: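 Readout: growth inhibition relative to vehicle-treated cultures. Compound exposure was carried out in a genetically defined yeast strain deficient in DNA damage repair.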

[2] = NCI Yeast Anticancer Drug Screen. Data for the mec2-1 strain (AID 157); details: S. cerevisiae mec2-1 strain, stronger effect = higher value
Method in brief: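 Mutant yeast (mec2-1) grown with compound; growth inhibition relative to vehicle control reported.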

[3] = NCI Yeast Anticancer Drug Screen. Data for the sgs1 mgt1 strain (AID 161);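 further: 0% = growth of cultures given vehicle only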; details: S. cerevisiae sgs1 mgt1 strain, stronger effect = higher value
Method in brief: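 Yeast cells carrying a defined DNA-repair defect were exposed to test compounds. Growth inhibition was measured relative to vehicle-treated controls.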

[4] = NCI Yeast Anticancer Drug Screen. Data for the cln2 rad14 strain (AID 165);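 further: 0% = growth equal to vehicle treated cultures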; details: S. cerevisiae cln2 rad14 strain, stronger effect = higher value
Method in brief: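 Readout is yeast growth inhibition versus vehicle-treated controls, using a strain with cln2 and rad14 alterations exposed to compound.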

[5] = NCI Yeast Anticancer Drug Screen. Data for the bub3 strain (AID 167); details: S. cerevisiae bub3 mutant strain, stronger effect = higher value
Method in brief: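 Readout: yeast growth inhibition, expressed relative to vehicle-only wells. The test organism is a mutant strain from a panel with lesions in DNA repair or checkpoint genes.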

[6] = NCI Yeast Anticancer Drug Screen. Data for the mlh1 rad18 strain (AID 175); details: S. cerevisiae mlh1 rad18 strain growth inhibition, stronger effect = higher value
Method in brief: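 Genetically defined yeast (DNA repair-deficient) exposed to compounds; growth inhibition determined relative to vehicle.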

[7] = at 5.0 µM (retest, dose inferred, filed as 0.5)
[8] = at 50.0 µM (retest, dose inferred, filed as 5.0)

SMILES | growth inhibition [1, 7] | growth inhibition [1, 8] | growth inhibition ([1]; at 50.0 µM) | growth inhibition [2, 7] | growth inhibition [2, 8] | growth inhibition ([2]; at 50.0 µM) | growth inhibition [3, 7] | growth inhibition [3, 8] | growth inhibition ([3]; at 50.0 µM) | growth inhibition [4, 7] | growth inhibition [4, 8] | growth inhibition ([4]; at 50.0 µM) | growth inhibition [5, 7] | growth inhibition [5, 8] | growth inhibition ([5]; at 50.0 µM) | growth inhibition [6, 7] | growth inhibition [6, 8] | growth inhibition ([6]; at 50.0 µM)
CCCCCN(CCCCC)CC(O)c1cc2ccccc2c2ccccc12 (configuration not stated) | -1% | 98% (active) | 99.3% (active) | 11% | 99% (active) | 99.4% (active) | 18% | 100% (active) | 99.4% (active) | -12% | 98% (active) | 99.2% (active) | -1% | 99% (active) | 99.3% (active) | 27% | 99% (active) | 99.2% (active)
CSC(SC)=C(C#N)C(=O)Nc1ccc(C)cc1 | 25% | 47% | 40.5% | 10% | 53% | 77.3% (active) | 37% | 55% | 73.4% (active) | 36% | 37% | 29.3% | 50% | 53% | 89.7% (active) | 8% | 8% | 83.8% (active)
CNC(=O)OC(C)CN1c2ccccc2Sc2ccccc21 (configuration not stated) | -10% | 97% (active) | 90.2% (active) | -21% | 98% (active) | 92.2% (active) | 5% | 96% (active) | 93.1% (active) | -1% | 93% (active) | 90.3% (active) | 1% | 98% (active) | 91.7% (active) | -11% | 98% (active) | 91.4% (active)
CC(CO)(Nc1ccc([N+](=O)[O-])cc1[N+](=O)[O-])C(=O)O (configuration not stated) | 21% | 99% (active) | 97.1% (active) | 14% | 99% (active) | 99% (active) | 10% | -22% | 98.1% (active) | 1% | 99% (active) | 70.1% (active) | 1% | 99% (active) | 95% (active) | 6% | 99% (active) | 97.5% (active)
CCCC(=O)NC1=C(Cl)C(=O)c2ccccc2C1=O | 100% (active) | 99% (active) | 91.8% (active) | 100% (active) | 100% (active) | 92.5% (active) | 100% (active) | 100% (active) | 92.5% (active) | 90% (active) | 99% (active) | 91.5% (active) | 100% (active) | 99% (active) | 89.7% (active) | 101% (active) | 99% (active) | 87.5% (active)
COC(=O)C(CSC(c1ccccc1)(c1ccccc1)c1ccccc1)NC(=O)C(CC(N)=O)NC(=O)OCc1ccccc1 (stereo not drawn) (Cbz-Asn-Cys(Trt)-OMe; configuration not given here) | 32% | 84% (active) | 73.5% (active) | 13% | 89% (active) | 68.2% | 17% | 94% (active) | 72.5% (active) | 27% | 94% (active) | 72% (active) | 15% | 94% (active) | 68.8% | 27% | 88% (active) | 68.9%
Cc1cc(N(CCOS(C)(=O)=O)CCOS(C)(=O)=O)ccc1C=Nc1ccc(-c2csc(-c3ccc(Cl)cc3)n2)cc1 | 22% | 93% (active) | 93.9% (active) | 17% | 96% (active) | 97% (active) | 18% | 93% (active) | 96.4% (active) | 4% | 93% (active) | 87.7% (active) | -2% | 88% (active) | 90.3% (active) | 57% | 95% (active) | 94.9% (active)
O=C1CCC/C(c2ccccc2)=N\N=C/1c1ccccc1 | 7% | 12% | 54.8% | 10% | 16% | -6.6% | 10% | 34% | 21.6% | 8% | 12% | -5.1% | 11% | 33% | 24.3% | 4% | 18% | 23.6%
CNC(=O)N1N[C@H](c2ccccc2)[C@@H]1c1ccccc1 | 25% | 69% | 30.6% | 15% | 50% | 35% | 21% | 63% | 47.4% | 20% | 32% | 36.9% | 29% | 72% (active) | 46.9% | 23% | 60% | -14.1%
O=C=Nc1ccccc1-c1ccc([N+](=O)[O-])cc1Cl | -1% | 20% | 73.2% (active) | 32% | 62% | 37.6% | 8% | 44% | 21.9% | -5% | -2% | 68.8% | 36% | 42% | 83.7% (active) | 40% | 62% | 84.2% (active)
Cc1cc(-c2ccccc2)nc2nc3ccccc3n12 | 2% | 30% | 7.95% | 16% | 21% | 5.8% | -11% | 67% | 12.4% | 14% | 43% | -30.7% | 21% | 82% (active) | 29.2% | -6% | 45% | 31.6%
COc1ccccc1C1SC(c2ccccc2)(c2ccccc2)OC1=O (configuration not stated) | -2% | -9% | 84.6% (active) | -2% | -4% | 50.1% | 12% | -2% | 80.2% (active) | -2% | -7% | 84.8% (active) | -1% | 16% | 85.9% (active) | 0% | -6% | 80.9% (active)
COC(=O)c1ncc(Cl)cc1Cl | 3% | -4% | 59.9% | 0% | -7% | 39.8% | 0% | -7% | 58.8% | 7% | -7% | 22.1% | 1% | -19% | 38.4% | 0% | -1% | 46.4%
OC1(C2CCCCC2)c2ccccc2Cc2ccccc21 | 6% | 80% (active) | 97.2% (active) | 13% | 76% (active) | 98% (active) | 12% | 93% (active) | 96.4% (active) | -1% | 86% (active) | 95.4% (active) | 9% | 90% (active) | 96.8% (active) | 7% | 90% (active) | 97% (active)
O=C(CC(=O)c1ccccc1)CC1(O)CCCCC1 | 22% | 42% | 61.1% | 2% | 16% | 78.9% (active) | 4% | 34% | 79.9% (active) | -9% | 14% | 50.4% | 15% | 86% (active) | 96% (active) | 6% | 29% | 89.1% (active)
O=C(Nc1cc(Cl)cc(Cl)c1)OCCCl | 53% | 87% (active) | 90.8% (active) | 32% | 77% (active) | 93% (active) | 36% | 84% (active) | 93.8% (active) | 24% | 63% | 92% (active) | 41% | 88% (active) | 92.6% (active) | 53% | 93% (active) | 92.5% (active)
Cc1cc(/C=C/c2cccc[n+]2C)c(C)n1-c1ccccc1 | 4% | 85% (active) | 96% (active) | -1% | 93% (active) | 91.6% (active) | 1% | 90% (active) | 95.8% (active) | -4% | 85% (active) | 90.8% (active) | -8% | 85% (active) | 17.1% | 6% | 94% (active) | 93.7% (active)
CCC(c1ccc(O)cc1)C(CC)c1ccc(O)c(O)c1 (configuration not stated) | 16% | 98% (active) | 99.6% (active) | 12% | 99% (active) | 99.5% (active) | 13% | 99% (active) | 99.5% (active) | -2% | 99% (active) | 99.4% (active) | 10% | 98% (active) | 99.5% (active) | 12% | 97% (active) | 99.5% (active)
COc1cnn(-c2ccccc2)c(=O)c1SCc1ccc(Cl)c(Cl)c1 | -3% | 7% | 42.5% | -3% | 33% | 7.95% | 1% | 62% | 71.2% (active) | -6% | 23% | 49.9% | 2% | 51% | 53% | -4% | 25% | 37.4%
